From the supplement of paper PMC6518042

What follows are compounds tested on Pectobacterium parmentieri SCC3193 (assay: DuctApe activity index (growth/respiration on compound as sole nutrient source, blank-subtracted) (activity index (0-3)); higher = stronger utilization of the compound, active = 3 or more). Settings: nutrient role (plate category): nitrogen.
Procedure: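 Biolog Phenotype Microarray plates PM1, PM2A (carbon), PM3 (nitrogen) and PM4 (phosphorus/sulfur) inoculated with P. parmentieri SCC3193 in M9-C minimal salts medium with Biolog dye A, and read in the OmniLog for 46 h. Each well was tested in triplicate and the experiment was run twice. DuctApe computed a blank-subtracted activity index (AV, 0-3) from the mean curves; growth is positive at AV >= 3 and negative at AV <= 2.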

DuctApe activity index, inactive:
C[C@H](N)C(=O)N[C@@H](CCC(=O)O)C(=O)O 1
CCCCN [N-Butylamine] 0
NC(=O)NC(N)=O [Biuret] 0
Nc1nc2[nH]cnc2c(=O)[nH]1 [Guanine] 0
NCCCCCC(=O)O [e-Amino-N-Caproic acid] 0

Same assay, conditions: nutrient role (plate category): phosphate & sulphur

DuctApe activity index, inactive:
N[C@@H](CS(=O)(=O)O)C(=O)O [L-Cysteic acid] 1
N[C@@H](CS)C(=O)NCC(=O)O 1
Cc1cn([C@H]2C[C@H](OP(=O)(O)O)[C@@H](CO)O2)c(=O)[nH]c1=O [Thymidine 3`-Monophosphate] 2
N[C@@H](CSC[C@H](N)C(=O)O)C(=O)O [Lanthionine] 1
C[N+](C)(C)CCOP(=O)(O)O [Phosphoryl Choline] 1
CSC[C@H](N)C(=O)O [S-Methyl-L-Cysteine] 1
NCCOP(=O)(O)O [O-Phosphoryl-Ethanolamine] 1
Nc1nc2c(ncn2[C@@H]2O[C@H](CO)[C@@H](OP(=O)(O)O)[C@H]2O)c(=O)[nH]1 [Guanosine 3`-Monophosphate] 2
NCCS(=O)(=O)O [Taurine] 1
